About 83,000 compounds went through this panel and 20% of them were active in at least one assay; those are over-represented in the sample as a whole.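 Assay: single dose, 48 h. Readout: percent growth (0 = no net growth; negative = cell death). Active: <10.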 The source made the active and inactive calls.

This test deals with IGROV1 ovarian. As to the kind of experiment: NCI-60 one-dose screen, 48 h (100 = growth as untreated, 0 = no growth, -100 = all killed). The following applies: 10 µM unless noted. The method, then:
Growth inhibition of the IGROV1 human tumor cell line is measured as a screen for anti-cancer activity. Cells are grown in 96 well plates and exposed to the test compound for 48 hours. Compounds are tested at a single concentration, which is 10^-5 M for most compounds. The reported endpoint is percent growth (GI% or GIPRCNT), where numbers from 0 - 100% represent growth inhibition, and numbers from -100% - 0 represent cell death. For example, a value of 40 represents 60% growth inhibition. A value of 0 means no net growth occurred over the course of the experiment. A value of -40 indicates 40% of cells at the beginning of the experiment died by the end of the experiment. A value of -100 means all cells are dead at the end of the experiment.
NCI-60 Human Tumor Cell Lines Screen was performed using the standard one-dose NCI protocol, which is described in more detail at https://dtp.cancer.gov/discovery_development/nci-60/default.htm.
Compounds with GIPRCNT values below 10 were considered active. Activity score was based on GIPRCNT using the following formula: […]
Score is 0 for GIPRCNT values of 100 or above, 50 for GIPRCNT values of 0, and 100 for GIPRCNT values of -100.
Turning to `Cc1ccc2[nH]c(=O)cc(-n3nncc3Cn3c4ccccc4c4ccccc43)c2c1`, the growth was 103% (inactive).
The figure for `CCOC(=O)c1ccc(N=Cc2sc(=O)[nH]c2O)cc1` is 87.1% (inactive).
Take `CCN1C(=O)N(CC)C2Nn3c(s/c(=C4\C(=O)N(C(C)C)c5ccccc54)c3=O)=NC21` (stereo not given): the growth is 49.5% (inactive).
Consider `COc1cc(NC(=O)CCSc2nc3ccccc3c(=O)n2Cc2ccccc2)cc(OC)c1OC`, for which the growth was 99.4% (inactive).
With `CCCCC(O)(c1ccc(Cl)cc1)C(CN1CCOCC1)c1ccc(Cl)cc1` (stereo not given), the growth was 40% (inactive).
Turning to `CCOC(=O)C1=CN(C)C=C(C(=O)OCC)C1c1cc(Br)c(OCC)c(OC)c1`, the growth was 35.6% (inactive).
Turning to `O=C(CSc1nc2ccccc2c(=O)n1-c1ccccc1)Nc1ccc(C(=O)/C=C/c2ccc(Cl)cc2)cc1`, the growth is 97.3% (inactive).
On to `COc1cc(C=C2C(=O)N(C)C(=O)N(C)C2=O)cc(CN2CCCCC2)c1O`, for which the growth was 104% (inactive).
The figure for `COc1cc(CNC(=O)c2ccsc2Nc2ccnc(C(F)(F)F)c2)ccc1O` is 105% (inactive); for `COc1ccc(/C=C/C(=O)c2ccc(Nc3nc(NCCO)nc(Nc4ccc(Cl)cc4)n3)cc2)cc1` it is 98% (inactive).
Then `CCCN1CCN(c2ccc3nc(-c4ccc5nc(-c6cc(OC)ccc6OC)[nH]c5c4)[nH]c3c2)CC1`, with 103% (inactive); and `COc1cccc2c(=O)c3c(sc12)c(NCCCNCCO)nc1ccccc13`, with 26.2% (inactive).
The figure for `COc1cc(C(=O)NN=C2c3ccccc3-c3ccccc32)cc(OC)c1OC` is 32.3% (inactive).
On to `O=C(Nc1ccc(Br)cc1F)c1cc(I)ccc1O`, for which the growth was 16.6% (inactive).
With `COc1cc(C(=O)O/N=C(\N)Cc2cccc3ccccc23)cc(OC)c1OC`, the growth was 46.9% (inactive).
Then `O=C(/C=C/c1ccc(C(F)(F)F)cc1)c1ccc(Nc2nc(NCCO)nc(N3CCOCC3)n2)cc1`, with 25.4% (inactive); and `O=c1cc(NC2CCN(CCCc3ccccc3)CC2)c2cc(Cl)ccc2o1`, with -4.09% (active); and `COc1cc(C#N)cc2[nH]c(=O)oc12`, with 105% (inactive).
The figure for `CCC1=C[C@]2(C3CC(=O)N(c4ccccc4)C3=O)CC(C(C)(C)C)C[C@@H]2[C@@H]2C(=O)N(c3ccccc3)C(=O)[C@H]12` (stereo not given in full) is 90.8% (inactive).
As for `Nc1nc(-c2ccccc2Br)nn1-c1nc2ccccc2s1`, the growth is 101% (inactive).
Regarding `CC(=S)NC(=O)C(=O)/C=C1/NC(=O)C(=O)S1`, the growth is 109% (inactive).
Regarding `CCN1C(=O)N(CC)C2C1NN=c1s/c(=C3\C(=O)N(C(C)C)c4ccccc43)c(=O)n12` (stereo not given), the growth was 36.5% (inactive).
`N[C@@H](CC/[N+]([O-])=N/O)C(=O)O`: the growth is 93.3% (inactive).
With `Cc1sc2ncn(CC(=O)Nc3ccc(S(N)(=O)=O)cc3)c(=O)c2c1C`, the growth is 102% (inactive).
For `CCCCCCCCCCOC(=O)c1ccccc1C(=O)OCCCC`, the growth was 118% (inactive).
With `Clc1ccc(Nc2scc3[n+]2CCC3)cc1`, the growth was 104% (inactive).
Then `CCOC(=O)c1ccc2[nH]c(-c3ccccc3)cc(=O)c2c1`, with 92.5% (inactive); and `O=C(NN1C(=O)CSC1c1ccc(Cl)cc1)c1[nH]c2ccc(F)cc2c1-c1ccccc1` (stereo not given), with 36.8% (inactive); and `NC1(N2SC(S)=C3CCCC=C32)CCCCC1`, with 93.6% (inactive).
The figure for `c1ccc(-c2ccc(-c3nc4ccccc4[nH]3)cc2)cc1` is 75.1% (inactive); for `CN(C)c1ccc(/C=C/c2ccnc3c(O)cccc23)cc1` it is 11.4% (inactive); for `O=C(Nc1ccc(Cl)cc1)N1CCN(c2ccc3nncn3n2)CC1` it is 72.3% (inactive).
`O=C(CCc1nnc2sc(COc3ccccc3)nn12)c1nc2ncccc2[nH]1`: the growth was 87.2% (inactive).
In the case of `Cc1sc2ncnc(Sc3nc4ccccc4[nH]3)c2c1C`, the growth was -76.5% (active).
For `CCn1c(Cc2ccccc2Nc2c(Cl)cccc2Cl)nnc1SCC(=O)NN1C(=O)/C(=C/c2cccc(OC)c2OC)SC1=S`, the growth was 99% (inactive).
`Cn1nc(C(F)(F)F)c(-c2ccc(Cl)c(C(F)(F)F)c2)c1-c1ccc(OCc2ccc(Cl)cc2)cc1O`: the growth is 38.9% (inactive).
On to `O=C(Nc1ccc(Br)cc1F)c1cc(F)ccc1O`, for which the growth was 19.2% (inactive).
With `COc1cc(OC)cc(N2C(=O)N(Cc3ccc(C(C)(C)C)cc3)c3ccccc3S2(=O)=O)c1`, the growth was 86.4% (inactive).
For the compound `O=C(Nc1ccc(I)cc1F)c1cc(F)ccc1O`, the growth is 12.7% (inactive).
Then `O=C(NC1CCCCC1)C(c1cccs1)N(CCc1ccccc1)C(=O)c1ccco1` (stereo not given), with 97.7% (inactive).

(Values after PubChem BioAssay (NCI).)
